Experimental data from PubChem BioAssay.
“And” between values parts separate entries of the source, which are not always exact repeats. Identical values can stand only once. The source made the active and inactive calls. Unless noted, no rule for the calls is given here.

Experiments:
[1] = liver-stage malaria parasite growth inhibition, primary screen, cell-based, HepG2, luciferase luminescence, HepG2 viability (AID 624349; in the data active = parasite load remaining mostly below about 12%, no sharp cut-off; inactive = mostly above about 10%;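 also: 100% = mean of DMSO negative control wells on the same plate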); settings: P. berghei liver stage in HepG2, luciferase luminescence, concentration not given here; parasite load remaining: stronger effect = lower value; viability: measured here: HepG2 viability without parasites
[2] = Cy5 fluorescence interference with SSB-bound oligo, artefact control for HCV NS3 helicase inhibitor project, biochemical, NIH Clinical Collection, E. coli SSB (AID 743268)
[3] = system: Hepatitis C virus NS3 helicase; assay: HCV NS3 helicase inhibitors, primary screen, biochemical, fluorescence polarization, NIH Clinical Collection (AID 743270); settings: NS3 helicase binding to Cy5-dT15 DNA, stronger effect = higher value, concentration not given here
[4] = molecular target: Single-stranded DNA-binding protein (Escherichia coli (strain K12)) (UniProt P0AGE0); assay: E. coli SSB displacement from DNA, counter-screen for HCV NS3 helicase inhibitor project, biochemical, fluorescence polarization, NIH Clinical Collection (AID 743271; in the data active = inhibition above about 28%); settings: stronger effect = higher value, concentration not given here
[5] = fluorescence interference in NS3h assay format, artefact control for HCV NS3 helicase inhibitor project, biochemical, NIH Clinical Collection (AID 743272); settings: fluorescence interference counterscreen, stronger effect = lower value;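 also: HCV NS3 helicase with a Cy5 labelled single stranded DNA probe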
[6] = system: Neuropilin-2 / VEGF-C interaction (human); assay: inhibitors of NRP2–VEGF-C binding, biochemical, microplate binding format, z-score (AID 743281); settings: microplate NRP2/VEGF-C binding assay; stronger effect = lower value
F380Y = assay: modulators of BK channel variants, profiling panel, selectivity assay, cell-based, U2OS BacMam, thallium flux, beta subunits (AID 1259406;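 active = thallium flux through the channel raised or lowered by more than 3 SD from vehicle-only wells, actives on both sides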;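 also: initial slope of Thallos dye fluorescence rise after thallium is added; log ratio against the mean of 0.3% DMSO vehicle wells on the same plate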); settings: at 30 µM
F380Y/beta1 = assay: as above; settings: at 30 µM
F380Y/beta2Delta = assay: as above; settings: at 30 µM
F380Y/beta4 = assay: as above; settings: at 30 µM
[7] = molecular target: Calcium-activated potassium channel subunit alpha-1 (Homo sapiens) + Leucine-rich repeat-containing protein 26 (Homo sapiens) (UniProt Q12791+Q2I0M4); assay: as above; settings: F380Y/Slo1WT/gamma1, at 30 µM
R275C = assay: as above; settings: at 30 µM
R275C/beta1 = assay: as above; settings: at 30 µM
R275C/beta2Delta = assay: as above; settings: at 30 µM
R275C/beta4 = assay: as above; settings: at 30 µM
R275C/Slo1WT/beta2 = assay: as above; settings: at 30 µM
[8] = modulation of C. elegans fzo-1 (AID 1259413);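 also: fzo-1 mutant C. elegans worms in liquid wells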; settings: C. elegans fzo-1 modulator screen, mean read-out; stronger effect = higher value
[9] = sensitizers of A549 cells to miR-34 induction, primary screen, imaging, A549 dox-inducible miR-34, nuclei and caspase counts (AID 1347080;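 active = compounds whose cell count with miR-34 switched on is under 0.7 times the count with it off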); settings: A549 miR-34 inducible, Hoechst nuclei count, 48 h
[10] = viability rescue of complex I mutant cybrids, primary screen, cell-based, galactose medium, ATP luminescence (AID 1645843;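 active = z-score of at least 1.8 in each of two replicates, scored against plate mean and spread of sample wells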;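 also: positive z means more ATP and so rescue of galactose-driven cybrid death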); settings: complex I mutant cybrid cells, 72 h, stronger effect = higher value
[11] = survival rescue of mitochondrial mutant cells in low glucose, primary screen, MELAS cybrids, Rieske KO mouse fibroblasts, CellTiter-Glo (AID 1508586;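 active = mean z-score across replicates of 1.96 or higher in either the MELAS or the Rieske mutant cell line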;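 also: z relative to plate mean and SD of compound and empty wells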)
[12] = stronger effect = lower value, cell number ratio, induced over uninduced
[13] = measured here: relative caspase fold change +Dox/-Dox
[14] = measured here: total cells with miR-34 induction, stronger effect = lower value
[15] = measured here: total cells without miR-34 induction
[16] = MELAS cybrid survival, CellTiter-Glo 48 h, stronger effect = higher value
[17] = Rieske KO mouse fibroblast survival, CellTiter-Glo 72 h

Sequence of Calcium-activated potassium channel subunit alpha-1 (Homo sapiens) + Leucine-rich repeat-containing protein 26 (Homo sapiens) (Q2I0M4 whole entry, looked up, one chain of several): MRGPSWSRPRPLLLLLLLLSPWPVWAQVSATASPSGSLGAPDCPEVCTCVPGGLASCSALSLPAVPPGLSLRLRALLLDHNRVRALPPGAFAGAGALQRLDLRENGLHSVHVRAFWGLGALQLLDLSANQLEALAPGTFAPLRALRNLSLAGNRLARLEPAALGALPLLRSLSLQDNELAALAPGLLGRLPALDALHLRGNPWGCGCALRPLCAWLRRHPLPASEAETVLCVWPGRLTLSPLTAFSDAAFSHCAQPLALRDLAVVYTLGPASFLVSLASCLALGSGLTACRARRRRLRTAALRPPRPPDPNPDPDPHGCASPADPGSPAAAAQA

CC(C)CC(NC(=O)C(COC(C)(C)C)NC(=O)C(Cc1ccc(O)cc1)NC(=O)C(CO)NC(=O)C(Cc1c[nH]c2ccccc12)NC(=O)C(Cc1cnc[nH]1)NC(=O)C1CCC(=O)N1)C(=O)N[C@@H](CCCN=C(N)N)C(=O)N1CCCC1C(=O)NNC(N)=O (some centres not stated)
inactive: parasite load remaining [1] 82.9% | fluorescence ratio [2] 0.89 | inhibition [3] -0.22% | inhibition [4] 7.48% | fluorescence ratio [5] 0.87 | z-score [6] -0.441 | log fold change Tl+ flux (F380Y) -0.0277 | log fold change Tl+ flux (F380Y/beta1) 0.02 | log fold change Tl+ flux (F380Y/beta2Delta) -0.0184 | log fold change Tl+ flux (F380Y/beta4) 0.00509 | log fold change Tl+ flux [7] -0.0112 | log fold change Tl+ flux (R275C) -0.0448 | log fold change Tl+ flux (R275C/beta1) 0.00576 | log fold change Tl+ flux (R275C/beta2Delta) -0.00625 | log fold change Tl+ flux (R275C/beta4) -0.0787
90.6%: viability [1]
active: log fold change Tl+ flux (R275C/Slo1WT/beta2) 0.0919

CCOC(=O)C1(CCCCCCOc2ccc(Cl)cc2)CO1 (configuration not stated)
7740: cell count [9, 14]
89%: viability [1]
1.28: fold change [9, 13]
inactive: parasite load remaining [1] 85.5% | fluorescence ratio [2] 1.01 | inhibition [3] 1.98% | inhibition [4] -2.41% | fluorescence ratio [5] 0.93 | z-score [6] -0.326 | mean signal [8] 266 | fold change [9, 12] 0.886 | z-score [10] 0.13
8740: cell count [9, 15]

CC(=O)OC1C([N+]2(C)CCCCC2)C[C@H]2C3CC[C@H]4C[C@H](OC(C)=O)C([N+]5(C)CCCCC5)CC4(C)[C@H]3CCC12C (some centres not stated)
68.8%: viability [1]
inactive: parasite load remaining [1] 86.3% | fluorescence ratio [2] 0.94 | inhibition [3] -0.4% | inhibition [4] 11.4% | outcome [6] | mean signal [8] 283
active: fluorescence ratio [5] 0.71

C#C[C@]1(O)CC[C@H]2[C@@H]3CCC4=CC(=O)CC[C@@H]4[C@H]3CCC21C (some centres not stated)
inactive: mean signal [8] 236

CN[C@@H]1[C@H](O)[C@H](NC)[C@H]2OC3(O)C(=O)C[C@@H](C)O[C@H]3O[C@@H]2[C@H]1O (some centres not stated)
inactive: mean signal [8] 224

CN1[C@@H](CC(=O)c2ccccc2)CCC[C@H]1C[C@H](O)c1ccccc1
108% and 77.1% and 78.1%: viability [1]
10500 and 10100: cell count [9, 15]
inactive: parasite load remaining [1] 59.5% and 70.7% and 71% | fluorescence ratio [2] 1.03 | inhibition [3] 0.4% | inhibition [4] -0.1% | fluorescence ratio [5] 1.03 | z-score [6] -0.358 | mean signal [8] 245 | fold change [9, 12] 1.06 and 0.859 and 0.83 | z-score [10] -0.54 and -0.495
11200 and 9030 and 8370: cell count [9, 14]
0.866 and 1.18 and 1.23: fold change [9, 13]

CC12C=CC(=O)C=C1CC[C@@H]1[C@@H]2[C@@H](O)CC2(C)[C@H]1CC[C@]2(O)C(=O)CO (some centres not stated)
inactive: mean signal [8] 258

CC(=O)SCC(Cc1ccccc1)C(=O)NCC(=O)OCc1ccccc1 (configuration not stated)
inactive: fluorescence ratio [2] 0.96 | inhibition [3] 3.56% | inhibition [4] 2.21% | fluorescence ratio [5] 0.86 | z-score [6] -0.263 | mean signal [8] 251 | z-score [11, 16] -0.406 and 0.283 and 0.224 | z-score [10] 0.9 and 0.57
0.561 and 0.494 and -0.589: z-score [11, 17]

CC[C@]1(O)CC2CN(CCc3c([nH]c4ccccc34)[C@@](C(=O)OC)(c3cc4c(cc3OC)N(C)[C@H]3[C@@](O)(C(N)=O)[C@H](O)[C@]5(CC)C=CCN6CC[C@]43[C@@H]65)C2)C1 (some centres not stated)
135%: viability [1]
inactive: parasite load remaining [1] 65.1% | fluorescence ratio [2] 0.91 | inhibition [3] -6.33% | inhibition [4] 1.18% | fluorescence ratio [5] 0.91 | outcome [6] | mean signal [8] 260

CCCCC[C@H](O)/C=C/[C@H]1[C@H](O)CC(=O)[C@@H]1CCCCCCC(=O)O
70.2% and 67.7% and 65.5%: viability [1]
inactive: parasite load remaining [1] 87.1% and 65% and 24% | fluorescence ratio [2] 0.87 | inhibition [3] -3.71% | inhibition [4] -0.39% | fluorescence ratio [5] 0.98 | z-score [6] -0.575 | mean signal [8] 268 | z-score [11, 16] -0.41 and -0.106 | z-score [10] 0.265 and 0.315
-0.367 and -0.604: z-score [11, 17]
